TLR9-MyD88 block = blocks human TLR9 binding to MyD88. Q9NR96+Q99836. CHO BLA complementation TLR9-MyD88, CCF4 FRET ratio. inhibition, % at 4.98 µM. hit rate 0.21% among 340,000. AID 504734;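 active means inhibition above the mean over all tested compounds plus 3 SD, cut at about 21% in these data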;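 further: 0% = DMSO only wells and 100% = clavulanate BLA inhibitor control wells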
TLR4 MyD88 comp = TLR4-MyD88 interaction inhibition in cells | O00206+Q99836 | HeLa CL3-4 TLR4/MyD88 BLA complementation, FRET ratio | inhibition, % at 8.4 µM | hit rate 0.18% among 200,000; in the data active means inhibition above about 25%;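 further: 0% = vehicle and 100% = reference inhibitor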
GC-A act = GC-A (human) enzyme activation; P16066; HEK293 GC-A cells, cGMP TR-FRET, EC30 ANP; 0% at EC30 ANP, 100% saturating ANP; activation, % at 10 µM; hit rate 0.14% among 370,000; in the data active means activation above about 40%
GC-B act = GC-B (human) receptor activation | P20594 | HEK293-GC-B cells, CNP EC30, cGMP TR-FRET; 0% at EC30 CNP, 100% saturating CNP | activation, % at 10 µM | hit rate 0.11% among 370,000 | AID 1920062;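 active means activation at 10 µM reaching about 35% in either raw or pattern-adjusted values, limit read from the data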
Neddylation inh = cullin neddylation inhibition; P61081+Q13564; TR-FRET cullin neddylation, biochemical; inhibition, % at 25 µM; hit rate 0.58% among 360,000; AID 651699; in the data active means inhibition above about 36%
NOD2 RIPK2 PPI = inhibitors of human NOD2-RIPK2 interaction; O43353; CHO BLA complementation NOD2-RIPK2, CCF4 ratio; inhibition, % at 4.98 µM; hit rate 0.38% among 360,000; AID 624267; in the data active means inhibition above about 21%;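 further: 0% = vehicle only and 100% = reference blocker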
TLR4-MyD88 conf = TLR4-MyD88 interaction inhibition confirmed | shares compounds with TLR4 MyD88 comp | HeLa CL3-4 BLA complementation, CCF4 FRET ratio | inhibition, % at 8.4 µM | hit rate 50% among 350 | AID 941;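 active means mean inhibition across three repeat runs above about 25% carried over from the earlier screen, limit read from the data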;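 further: plate controls were DMSO only for no effect and clavulanic acid blocking BLA at full dose for full effect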
BLA inhibitor ct = inhibits beta-lactamase activity, counter-screen to TLR4-MyD88 binding inhibitors; shares compounds with TLR4 MyD88 comp; inhibition, % at 8.4 µM; HeLa BLA reporter, CCF4 FRET ratio; hit rate 63% among 350;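 active means mean inhibition over three repeats above about 26% taken from the earlier screen, limit read from the data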;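 further: HeLa cells stably expressing beta-lactamase reporter as counterscreen for TLR4-MyD88 inhibitors; 0% = DMSO and 100% = clavulanic acid full inhibition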
The depositor's hits bear a star; . = no result given. A selection: hits, their analogues and other compounds. The true share with any hit is near 1.2%.

SMILES	TLR9-MyD88 block	TLR4 MyD88 comp	GC-A act	GC-B act	Neddylation inh	NOD2 RIPK2 PPI	TLR4-MyD88 conf	BLA inhibitor ct
CN(C)c1ccc(/C=C/C(O)=C2/C(=O)N(C)C3(C)CC2c2ccccc2O3)cc1 (configuration not stated)	.	49*	.	.	.	.	35*	68*
COc1ccc(OC)c(S(=O)(=O)Nc2ccc(C(=O)Nc3cc(C)on3)cc2)c1	.	.	-13	-2	.	.	.	.
C[C@H]1COc2c3ccc(I)cc3nn21	.	.	2	-6	.	.	.	.
COC(=O)[C@]12C[C@H](CC(=O)N3CCCC3)C(=O)N(CCc3ccc(OC)c(OC)c3)C1=C[C@H](C(C)(C)C)O[C@@H]2C	.	.	-1	-5	.	.	.	.
COc1ccccc1NC(=O)NNC(=O)c1ccc2ccccc2c1	-4	.	2	1	-8	-5	.	.
Cc1ccc(C(=O)Nc2nc(-c3ccccn3)cs2)o1	-3	.	1	9	4	-2	.	.
COc1ccc(-c2c3c(nc4sc(C(=O)Nc5ccccc5)c(N)c24)CCC3)cc1	9	25*	0	1	-393	8	36*	58*
COc1ccc(-n2c(-c3ccc(Br)cc3)c[n+]3c2CCc2ccccc2-3)cc1	0	26*	-5	-3	-56	-5	25*	23
C[C@H](CO)N1C[C@H](C)[C@@H](CN(C)C(=O)Cc2ccccc2)OCc2cn(nn2)CCCC1=O	.	.	1	2	.	.	.	.
O=C(C1CCCN1S(=O)(=O)c1ccc([N+](=O)[O-])cc1)N1CCc2ccccc2C1 (configuration not stated)	.	.	0	-5	.	.	.	.
CN(O)/C=C1\C(=O)Nc2ccccc21	-4	-8	-16	-5	-3	9	.	.
Cc1cc(C)nc(Sc2ccc([N+](=O)[O-])cc2[N+](=O)[O-])n1	-4	-5	3	0	-44	10	.	.
CCOC(=O)c1c(C)nc2c(C#N)cnn2c1C	-8	25*	0	3	.	-4	-4	14
CCOC(=O)CC[C@@]1(C(=O)OCC)C[C@@H](CC(=O)NCCCOC)C(=O)N2CCCC=C21	.	.	1	1	.	.	.	.
CC(C)CNC(=O)OCc1cn(Cc2cccc(C(F)(F)F)c2)nn1	.	.	4	2	.	.	.	.
COc1ccc(C)cc1S(=O)(=O)N1CCN(S(=O)(=O)c2cc(C)ccc2OC)C(C)C1 (configuration not stated)	1	27*	3	-7	-5	0	-2	10
Cc1ccc(-c2nn(-c3ccccc3)cc2C(=O)O)o1	.	2	.	.	.	.	.	.
N#CCC[C@@H]1CC[C@]2(CCCN(Cc3ccc(Cl)cc3)C2)O1	.	.	1	-4	.	.	.	.
CC(C)c1ccccc1N=C1SCCCN1C(=O)c1cccc(N2C(=O)CCC2=O)c1	-1	.	1	1	9	-1	.	.
CC1CC(=O)c2c(cc3c(-c4c(O)cc(O)c5c(O)c6c(cc45)OC(C)CC6=O)c(O)cc(O)c3c2O)O1 (configuration not stated)	18	42*	.	.	6	23*	44*	65*
Cc1c(N2C(=O)/C(=C\C3CC=CCC3)SC2=S)c(=O)n(-c2ccccc2)n1C (configuration not stated)	3	25*	3	1	10	1	9	-16
CC(C)N1C(=O)S/C(=C\c2ccc(-c3ccc(Cl)c(C(=O)O)c3)o2)C1=O	-10	.	2	-6	22	7	.	.
Cc1ccc(C)c(N(CC(=O)N/N=C/c2ccc(-c3ccc([N+](=O)[O-])cc3)o2)S(=O)(=O)c2ccccc2)c1	3	55*	3	-2	9	7	58*	87*
O=C(O)c1cccc(N2C(=O)C=CC2=O)c1	-2	.	4	-2	5	-11	.	.

Screening data: PubChem, several laboratories
